# This is one part of a sample in which hits are shown more often than they occur.
# TTR transcr act: TTR transcription activation, primary screen | SH-SY5Y TTR promoter Gaussia luciferase, luminescence; 100% = recombinant luciferase protein wells | AID 1117267 | activation, % at 16.7 µM | actives 1.3% (n = 92,000);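 active = activation above the mean of all tested compounds plus 3 SD, cut at about 9.5% in these data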;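 also: cells exposed to compounds for one day before reading; 0% = median of all test compound wells on the plate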
# TTR inh HuH7: decreases TTR transcription in HuH7 cells in activator counter-screen; shares compounds with TTR transcr act; HuH7 TTR promoter-Gaussia luciferase reporter, luminescence; inhibition, % at 16.7 µM; actives 4% (n = 1,100);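 active = average inhibition above the solvent-only control wells' mean plus 3 SD, cut at about 15% in these data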;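 also: 0% = cells with DMSO only and 100% = cells with inhibitor control FD; inhibitors lower well luminescence so higher value means more inhibition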
# TTR up confirm: human TTR transcription activation, confirmation; shares compounds with TTR transcr act; activation, % at 16.7 µM; AID 1117280; 1,100 tested, under 10 active; SHSY5Y TTR promoter Gaussia luciferase, luminescence; 100% = purified Lucia enzyme wells, no cells;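 active = mean activation above a set limit taken from the earlier primary screen, cut at about 11% in these data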;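 also: 0% = DMSO-treated cells and 100% = recombinant Lucia luciferase without cells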
# * hit, by the source's call.
SMILES,TTR transcr act,others
CCc1ccc(CCNC(=O)OC2CC3CC2[C@H]2CCCCN2C3)cc1 (some centres undefined),2.8,
CCOCCn1c(CN2CCc3ccccc3C2)nc2c1c(=O)n(C)c(=O)n2C,12.8*,TTR inh HuH7=2.5;TTR up confirm=-0.5
CC(C(=O)Nc1ccc(C#N)cc1)N(C)Cc1cccs1 (centres undefined),0.4,
COc1cccc2cc3c(nc12)C[C@@H]1CCCC(=O)N2CCC[C@@]12C3,0.3,
Cc1ccc(NC(=O)C(=O)N2CCCC2)cc1Cl,0.7,
Cc1[nH]c2ccccc2c1C(=O)CSc1nc2ncc(Cl)cc2[nH]1,-1.9,
CCOC(=O)c1cccc(-c2cc(C(C)=O)c3n(c2=O)CCC3)c1,-1.8,
O=C1/C(=C/c2ccncc2)N=C2CCCCCN12,47.2*,TTR inh HuH7=-11.9;TTR up confirm=-0.1
COc1ccc(CN2CCN(S(=O)(=O)c3ccccc3)CC2)c(OC)c1OC,16.7*,TTR inh HuH7=-14.2;TTR up confirm=-0.7
CCn1c(SCC(=O)NCc2ccccc2)nc2nc3c(cc2c1=O)CCCC3,-0.7,
Cc1cc(Cl)ccc1OCC(=O)N/N=C/c1ccc[nH]1,0.3,
O=c1ccncn1C1OC(CO)C(O)C1O (centres undefined),13.2*,TTR inh HuH7=-11.3;TTR up confirm=0.8
O=C(NCCCCNC(=O)c1cccs1)c1cccs1,0.7,
CC(C)CNC(=O)OCc1cn(Cc2c(F)cccc2F)nn1,0.9,
COc1cc(NC(=O)c2ccc(OC)c([N+](=O)[O-])c2)ccc1NC(=O)c1ccco1,0.4,
Cc1cc(N2CCN(C(=O)c3ccco3)CC2)n2ncc(-c3ccccc3)c2n1,-0.4,
COc1ccc(Cl)cc1C(=O)NNC(=O)COC(=O)c1cccs1,10.5*,TTR inh HuH7=-5.8;TTR up confirm=-0.5
Cc1ccc(Nc2cc(=O)[nH]c(=O)[nH]2)cc1Cl,9.7*,TTR inh HuH7=-2.8;TTR up confirm=-0.8
CC(C)c1ccc(NC2CCCN(C(=O)CCN3CCCCC3=O)C2)cc1 (centres undefined),-0.1,
CCOC(=O)c1ccc(NC(=O)c2nc[nH]c2C(=O)NC[C@H](C)O)cc1,0.8,
Cc1ccc([C@@H]2CC=C(C(=O)O)[C@H](c3ccccc3)N2S(=O)(=O)c2ccc(C)cc2)cc1,-1.5,
CCCCCCCNC(=O)C1(CC2CC(c3cccc(Br)c3)=NO2)CCN(C(=O)c2ccccc2)CC1 (centres undefined),16.8*,TTR inh HuH7=7.6;TTR up confirm=-0.1
O=C(OCC#CCSc1nnc(-c2ccc3ccccc3c2)o1)c1cccs1,1.1,
CCC[C@H]1[C@@H](NCc2ccccc2)CC[C@@]23CCCN2C(=O)CCC[C@@H]13,0.4,
O=C(Nc1cccc(Br)c1)OC1CC2CC1[C@H]1CCCCN1C2 (some centres undefined),-0.2,
SMILES,TTR transcr act,others
COCCCNC(=O)C[C@H]1C[C@@]2(C(=O)OC)C(=C[C@H](C3CCCC3)O[C@@H]2C)N(Cc2ccc(Cl)cc2Cl)C1=O,-0.7,
C/C(=N\NC(=O)Cc1cccn1C)c1ccc2ccccc2c1,11.0*,TTR inh HuH7=-19.7;TTR up confirm=-0.5
CCSc1nc(C)c(C(C)=O)cc1C#N,0.0,
O=C(NCc1ccccc1)c1cc2ccccc2oc1=O,-0.2,
CCc1ccc(S(=O)(=O)n2c(C)nc3ccccc32)cc1,3.2,
O=C(NN1C(=O)C2CC=C(Cl)CC2C1=O)c1ccncc1 (centres undefined),12.1*,TTR inh HuH7=2.3;TTR up confirm=-0.7
COC(=O)[C@]12C[C@H](CC(=O)N3CCC(c4ccccc4)CC3)C(=O)N(CCc3ccc(OC)c(OC)c3)C1=C[C@H](COCc1ccccc1)O[C@@H]2C,-0.8,
CC(=O)N1C(C)(C)CC(=NOC(=O)c2ccccc2)CC1(C)C,-0.5,
COc1ccccc1N1C(=O)[C@@H]2C(C(=O)CN3C(=O)c4ccccc4C3=O)=NN[C@@H]2C1=O,-0.5,
CC(C)C(C)(C#N)NC(=O)CSc1ncnc2sc(-c3ccccc3)cc12 (centres undefined),-1.4,
COc1ccc(-c2cn(CCO)c(-c3ccc(Cl)nc3)n2)cc1,-2.1,
CC1(c2nnnn2C2CCCCC2)CSCC(=O)N1CCc1ccc(O)cc1 (centres undefined),-0.7,
O=C(Cc1ccc2c(c1)OCO2)N1CCC(n2nc(-c3ccccc3)oc2=O)CC1,-1.0,
CSc1ccc(-c2cnc(N3CCC(C(N)=O)CC3)s2)cc1,-0.3,
CC1CCN(C(=S)c2cn(Cc3cccc(F)c3)c3ccccc23)CC1,10.1*,TTR inh HuH7=-17.3;TTR up confirm=0.4
COc1ccc(C2CC(=O)C3=C(C2)Nc2ccccc2N(C(=O)CCC(=O)O)C3c2ccc(F)cc2)cc1 (centres undefined),101.5*,TTR inh HuH7=-8.4;TTR up confirm=1.2
CCCC1CCC2(CCCN2CCOC(=S)Nc2cccc(Cl)c2)CC1 (centres undefined),5.1,
CCCn1nnc(NC(=O)c2ccc(Br)cc2)n1,-2.6,
CC(C)(Cc1nc2ccccc2[nH]1)C(=O)O,2.3,
COc1ccc(-c2cc(=O)[nH]c(N3CCN(Cc4ccccc4)CC3)n2)cc1,1.2,
CC1(C)Oc2ccc3ccc(=O)oc3c2-c2cn[nH]c21,10.4*,TTR inh HuH7=5.5;TTR up confirm=0.1
CN1C2=N[C@H](c3cccc(C(F)(F)F)c3)CC(=O)N2/C(=C\c2ccccc2)[C@H]1c1ccccc1,3.8,
O=C(NC1CCC1)O[C@H]1CC[C@@]23CCCN2C(=O)CCC[C@H]3C1,-1.8,
Cn1c(NC(=O)C2CC2)cc(=O)n(C)c1=O,9.9*,TTR inh HuH7=-7.2;TTR up confirm=-0.2
CCC(C(=O)NC1CCCC1)n1c(-c2ccccn2)nc2ccccc21 (centres undefined),-1.6,
SMILES,TTR transcr act,others
COC(=O)[C@]1(CC(C)C)N[C@H](c2ccc(SC3CCCCC3)c(OC)c2)[C@@H]2C(=O)N(C)C(=O)[C@@H]21,0.1,
Cc1oc(-c2ccccc2)cc1C(=O)NC1CCN(Cc2ccccc2)CC1,9.8*,TTR inh HuH7=-0.5;TTR up confirm=-0.5
COP(N)(=O)C(CC(C)C)NC(=O)OCc1ccccc1 (centres undefined),-0.1,
Cc1cn(CC(=O)c2ccccc2)c2ccccc12,0.5,
O=C1C[C@H](c2ccc3ccccc3c2)N=C2N1/C(=C\c1ccccc1)[C@@H](c1ccccc1C(F)(F)F)N2Cc1ccc2c(c1)OCO2,-0.5,
Cc1ccc(S(=O)(=O)N2C=C(c3ccccc3)c3ccccc3-c3ccccc32)cc1,3.3,
COC(=O)[C@]12CCCCC=C1N(Cc1ccc(OC)cc1)C(=O)[C@@H]2CC(=O)N1CCCC1,1.6,
CCC[C@H]1[C@@H](O)CC[C@@]23CCCN2C(=O)CCC[C@@H]13,0.1,
C[C@H](CO)N1C[C@H](C)[C@H](CN(C)Cc2ccc(Oc3ccccc3)cc2)Oc2ccc(NC(=O)Nc3cccc4ccccc34)cc2CC1=O,-5.0,
Cc1ccccc1C(=O)NCC(=O)c1ccccc1,1.5,
Cc1ccc(NC(=O)CSc2nnc(NC(=O)c3ccco3)s2)cc1,-2.4,
C[C@H]1[C@@H](O)CC[C@@]23CCCN2C(=O)CCC[C@@H]13,0.8,
C/C(=N/NS(=O)(=O)c1ccc(Cl)cc1)c1ccncc1,3.6,
CCC[C@H]1[C@@H](NC(=O)c2ccc(C)cc2)CC[C@@]23CCCN2C(=O)CCC[C@@H]13,0.8,
O=C(O)CCn1cc(-c2ccc(Cl)cc2)nc1-c1ccc(Cl)nc1,9.7*,TTR inh HuH7=-7.6;TTR up confirm=1.3
COc1ccc(-c2cc(=O)c3c(OC)c(OC)c(OC)c(OC)c3o2)cc1,-2.6,
O=C(NC12CC3CC(CC(C3)C1)C2)c1cc(F)c(F)cc1Cl,-0.2,
CC(C)COc1ccc(CNC(=S)N/N=C/c2ccc([N+](=O)[O-])cc2)cc1,11.4*,TTR inh HuH7=6.9;TTR up confirm=-0.8
CSCc1c(C(=O)Nc2ccc(N3CCOCC3)cc2)oc2ccccc12,14.2*,TTR inh HuH7=-12.5;TTR up confirm=0.2
COC(=O)C1CN(CCc2ccccc2)CCS(=O)(=O)N1Cc1ccc(OC)cc1 (centres undefined),2.0,

# Source: PubChem BioAssay
